Assay results as given in PubChem BioAssay (Tox21).
Records with an inconclusive call do not appear. A call without a number means that no potency is given here. The source made the active and inactive calls. Unless noted, the call rests on the fitted dose curve; in most records, active means well fitted curve in the direction sought with a large enough effect in the repeat runs; inconclusive means weak or mixed curves; inactive means no such curve, though single readings can be large; an effect the other way counts as inactive or inconclusive.

Legend:
[1] = qHTS assay for identifying genotoxic compounds that show differential cytotoxicity against isogenic chicken DT40 cell lines with known DNA damage response pathways - wild type cell line (AID 743012); conditions: DT40 wild type chicken cells viability, CellTiter-Glo, 40 h; series mostly up to 68.4 µM; further: nearly all actives have a fitted effect of over 60% in size
Outline: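 Using parental DT40 (300 cells/well), compounds delivered in DMSO incubate 40 h at 37 C/5% CO2. CellTiter-Glo reagent then stands 30 min at room temperature, and luminescence gives cell viability.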

[2] = qHTS assay for identifying genotoxic compounds that show differential cytotoxicity against isogenic chicken DT40 cell lines with known DNA damage response pathways - Rev3 mutant cell line (AID 743014); conditions: chicken DT40 Rev3-/- viability, CellTiter-Glo, 40 h; series mostly up to 68.4 µM; further: nearly all actives have a fitted effect of over 55% in size
[3] = qHTS assay to identify small molecule antagonists of the androgen receptor (AR) signaling pathway - cell viability counter screen (AID 743033; further: nearly all actives have a fitted effect of over 45% in size); conditions: AR-bla HEK293 viability, CellTiter-Glo luminescence, 16 h; series mostly up to 58.5 µM
[4] = qHTS assay to identify small molecule antagonists of the androgen receptor (AR) signaling pathway using the MDA cell line - cell viability counter screen (AID 743041; further: nearly all actives have a fitted effect of over 45% in size); conditions: MDA-kb2 viability, CellTiter-Fluor, 16 h, cells co-treated with R1881 androgen agonist; series mostly up to 70.3 µM
Outline: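 MDA-kb2 AR-luc human breast carcinoma cells (MMTV-luciferase, AR/GR responsive) were treated with compounds plus R1881 agonist for 16 h at 37 °C. Viability was read as CellTiter-Fluor fluorescence in the same wells as the reporter assay.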

[5] = qHTS assay to identify small molecule antagonists of the thyroid receptor (TR) signaling pathway - cell viability counter screen (AID 743064); conditions: GH3.TRE-Luc viability, CellTiter-Fluor, 24 h; series mostly up to 70.3 µM; further: nearly all actives have a fitted effect of over 50% in size
Outline: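 CellTiter-Fluor readout, 30 min at 37 °C/5% CO2, following 23.5 h incubation of GH3.TRE-Luc cells with test compound and 1 nM T3 (final).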

[6] = qHTS assay to identify small molecule antagonists of the thyroid receptor (TR) signaling pathway (AID 743065); conditions: GH3.TRE-Luc, T3-stimulated luciferase inhibition, 23.5 h; series mostly up to 70.3 µM; further: nearly all actives have a fitted effect of over 55% in size
Outline: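 GH3.TRE-Luc rat pituitary cells carrying two TR response elements driving luciferase were plated for 4 h, given compound plus 1 nM T3 (final), and incubated 23.5 h at 37 C. ONE-Glo luminescence measured reporter inhibition; CellTiter-Fluor fluorescence tracked cytotoxicity.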

[7] = tested on: thyroid hormone receptor (rat, GH3 cells); assay: qHTS assay to identify small molecule agonists of the thyroid receptor (TR) signaling pathway (AID 743066; calls by dose curve; further: potency means the concentration at half of the fitted maximal effect); conditions: GH3.TRE-Luc cells, TR agonist luciferase, 24 h; series mostly up to 83.9 µM
[8] = molecular target: Estrogen receptor (Homo sapiens) (UniProt P03372); assay: qHTS assay to identify small molecule antagonists of the estrogen receptor alpha (ER-alpha) signaling pathway (AID 743069; active means well fitted curve in the direction sought with a large enough effect in the signal ratio in the repeat runs, not every such curve was filed as active; the % refers to the signal ratio); conditions: HEK293 ER-alpha-UAS-bla, beta-lactamase ratio, antagonist mode; series mostly up to 69.4 µM
Outline: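 HEK293 cells stably carrying an ER-alpha-UAS-bla beta-lactamase reporter were pre-cultured overnight in 2% charcoal-stripped FBS medium. Test compounds in DMSO were added together with 17beta-estradiol for 18 hr at 37C. Read-out was fluorescence after 2 hr with LiveBLAzer B/G FRET substrate at room temperature.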

[9] = qHTS assay to identify small molecule antagonists of the estrogen receptor alpha (ER-alpha) signaling pathway - cell viability counter screen (AID 743074; calls by dose curve; further: nearly all actives have a fitted effect of over 45% in size); conditions: ERalpha-bla HEK293 viability, CellTiter-Glo luminescence, 18 h; series mostly up to 69.4 µM
[10] = molecular target: Estrogen receptor (Homo sapiens) (UniProt P03372); assay: qHTS assay to identify small molecule agonists of the estrogen receptor alpha (ER-alpha) signaling pathway (AID 743075; calls by dose curve); conditions: HEK293 ER-alpha-UAS-bla, beta-lactamase FRET ratio, 18 h; series mostly up to 70.1 µM
[11] = molecular target: Estrogen receptor (Homo sapiens) (UniProt P03372); assay: qHTS assay to identify small molecule agonists of the estrogen receptor alpha (ER-alpha) signaling pathway using the BG1 cell line (AID 743079); conditions: BG1Luc4E2 cells, ERE-luciferase agonist, 22 h; series mostly up to 70.3 µM; further: nearly all actives have a fitted effect of over 20% in size
[12] = qHTS assay to identify small molecule antagonists of the estrogen receptor alpha (ER-alpha) signaling pathway using the BG1 cell line (AID 743080; calls by dose curve;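 further: BG1 cells stimulated with 17beta-estradiol alongside compound; nearly all actives have a fitted effect of over 25% in size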); conditions: BG1Luc4E2 ERE-luciferase antagonist mode, luminescence; series mostly up to 70.3 µM
Outline: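 BG1Luc4E2, endogenous ER-alpha, 4xERE-luc; 5 d charcoal-stripped FBS, phenol red free; 24 h plating; cpd + 17beta-estradiol 21.5 h, 37 C/5% CO2; CellTiter-Fluor viability 30 min, then ONE-Glo luciferase 30 min RT.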

[13] = qHTS assay to identify small molecule antagonists of the estrogen receptor alpha (ER-alpha) signaling pathway using the BG1 cell line - cell viability counter screen (AID 743081); conditions: BG1Luc4E2 viability, CellTiter-Fluor, 22 h; series mostly up to 70.3 µM;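 further: compound given together with 17beta-estradiol as the ER stimulus; nearly all actives have a fitted effect of over 45% in size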
Aromatase (Homo sapiens) = Aromatase (Homo sapiens) (UniProt P11511); assay: qHTS assay to identify aromatase inhibitors (AID 743083); conditions: MCF-7 aro ERE, testosterone-driven ERE luciferase, 24 h; series mostly up to 70.3 µM; further: nearly all actives have a fitted effect of over 55% in size
[14] = qHTS assay for identifying genotoxic compounds that show differential cytotoxicity against isogenic chicken DT40 cell lines with known DNA damage response pathways - Rad54/Ku70 mutant cell line (AID 743015); conditions: DT40 Rad54/Ku70 mutant viability, CellTiter-Glo, 40 h; series mostly up to 66.8 µM; further: nearly all actives have a fitted effect of over 60% in size
[15] = molecular target: Androgen receptor (Homo sapiens) (UniProt P10275); assay: qHTS assay to identify small molecule antagonists of the androgen receptor (AR) signaling pathway (AID 743035; active means well fitted inhibition curve with a large enough effect in the signal ratio in the repeat runs, not every such curve was filed as active; the % refers to the signal ratio); conditions: HEK293 AR-UAS-bla, R1881-stimulated, beta-lactamase FRET, 16 h; series mostly up to 58.5 µM
Outline: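 Using qHTS, AR-UAS-bla GripTite HEK293 cells received compound, then R1881, and were cultured 16 h at 37C/5% CO2 before a 2 h room-temperature LiveBLAzer B/G FRET substrate step and fluorescence measurement.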

[16] = molecular target: Androgen receptor (Homo sapiens) (UniProt P10275); assay: qHTS assay to identify small molecule agonists of the androgen receptor (AR) signaling pathway (AID 743036; active means well fitted activation curve with a large enough effect in the signal ratio in the repeat runs, with a control signal flat, not every such curve was filed as active; the % refers to the signal ratio); conditions: HEK293 AR-UAS-bla GripTite, beta-lactamase FRET ratio, 16 h; series mostly up to 62.4 µM
Outline: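 Following a 4 h settling period, AR-UAS-bla HEK293 cells were dosed with compounds for 16 h at 37C. A 2 h room-temperature incubation with LiveBLAzer B/G FRET substrate preceded the fluorescence measurement.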

[17] = molecular target: Androgen receptor (Homo sapiens) (UniProt P10275); assay: qHTS assay to identify small molecule agonists of the androgen receptor (AR) signaling pathway using the MDA cell line (AID 743040; further: nearly all actives have a fitted effect of over 20% in size); conditions: MDA-kb2 AR-luc cells, MMTV luciferase, 16 h, active compounds read high; series mostly up to 70.3 µM
Outline: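 MDA-kb2 breast carcinoma cells stably carrying an MMTV-driven luciferase reporter (AR- and GR-responsive) were seeded and held 5 h at 37C, 0% CO2, then exposed to compounds in DMSO for 16 h. Luminescence was read 30 min after ONE-Glo addition.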

[18] = molecular target: Androgen receptor (Homo sapiens) (UniProt P10275); assay: qHTS assay to identify small molecule antagonists of the androgen receptor (AR) signaling pathway using the MDA cell line (AID 743042; further: nearly all actives have a fitted effect of over 55% in size); conditions: MDA-kb2 AR-luc, MMTV luciferase, R1881 antagonist, 16 h; series mostly up to 70.3 µM
Outline: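 MDA-kb2 cells (human breast carcinoma, stably carrying an MMTV-luciferase reporter responsive to AR and GR) were plated at 3,000 cells/well and preincubated 5 hr at 37C, then given compound plus R1881 agonist for 16 h. ONE-Glo luminescence was read.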

Sequence of Estrogen receptor (Homo sapiens) (P03372 whole entry, looked up): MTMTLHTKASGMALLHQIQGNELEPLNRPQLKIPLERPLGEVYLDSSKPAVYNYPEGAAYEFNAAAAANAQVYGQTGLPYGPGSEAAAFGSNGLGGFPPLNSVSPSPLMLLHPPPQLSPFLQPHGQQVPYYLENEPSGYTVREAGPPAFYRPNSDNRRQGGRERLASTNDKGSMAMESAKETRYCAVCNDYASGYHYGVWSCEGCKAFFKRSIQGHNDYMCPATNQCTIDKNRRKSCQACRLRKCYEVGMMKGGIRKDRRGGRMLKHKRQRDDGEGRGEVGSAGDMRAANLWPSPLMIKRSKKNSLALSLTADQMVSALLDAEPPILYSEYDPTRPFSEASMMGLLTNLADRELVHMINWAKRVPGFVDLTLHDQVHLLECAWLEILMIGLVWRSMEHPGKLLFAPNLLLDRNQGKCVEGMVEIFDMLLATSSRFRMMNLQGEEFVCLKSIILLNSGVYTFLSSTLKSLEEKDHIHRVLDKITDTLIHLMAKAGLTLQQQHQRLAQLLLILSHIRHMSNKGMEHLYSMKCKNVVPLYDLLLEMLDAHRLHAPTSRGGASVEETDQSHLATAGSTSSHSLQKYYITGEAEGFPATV
Sequence of Aromatase (Homo sapiens) (P11511 whole entry, looked up): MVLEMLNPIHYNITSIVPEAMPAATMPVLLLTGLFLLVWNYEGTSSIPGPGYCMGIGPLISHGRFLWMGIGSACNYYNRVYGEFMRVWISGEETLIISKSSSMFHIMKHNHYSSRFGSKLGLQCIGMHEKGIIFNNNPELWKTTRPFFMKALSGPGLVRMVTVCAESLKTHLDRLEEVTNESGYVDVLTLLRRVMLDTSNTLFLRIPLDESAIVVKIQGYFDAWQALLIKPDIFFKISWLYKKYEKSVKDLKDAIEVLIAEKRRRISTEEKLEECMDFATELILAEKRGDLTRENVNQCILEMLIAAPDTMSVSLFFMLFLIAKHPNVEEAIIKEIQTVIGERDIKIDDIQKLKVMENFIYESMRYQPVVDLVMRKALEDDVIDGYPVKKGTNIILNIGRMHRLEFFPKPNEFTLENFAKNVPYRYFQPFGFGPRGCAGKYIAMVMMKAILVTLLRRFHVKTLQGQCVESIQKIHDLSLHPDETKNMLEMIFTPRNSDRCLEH
Sequence of Androgen receptor (Homo sapiens) (P10275 whole entry, looked up): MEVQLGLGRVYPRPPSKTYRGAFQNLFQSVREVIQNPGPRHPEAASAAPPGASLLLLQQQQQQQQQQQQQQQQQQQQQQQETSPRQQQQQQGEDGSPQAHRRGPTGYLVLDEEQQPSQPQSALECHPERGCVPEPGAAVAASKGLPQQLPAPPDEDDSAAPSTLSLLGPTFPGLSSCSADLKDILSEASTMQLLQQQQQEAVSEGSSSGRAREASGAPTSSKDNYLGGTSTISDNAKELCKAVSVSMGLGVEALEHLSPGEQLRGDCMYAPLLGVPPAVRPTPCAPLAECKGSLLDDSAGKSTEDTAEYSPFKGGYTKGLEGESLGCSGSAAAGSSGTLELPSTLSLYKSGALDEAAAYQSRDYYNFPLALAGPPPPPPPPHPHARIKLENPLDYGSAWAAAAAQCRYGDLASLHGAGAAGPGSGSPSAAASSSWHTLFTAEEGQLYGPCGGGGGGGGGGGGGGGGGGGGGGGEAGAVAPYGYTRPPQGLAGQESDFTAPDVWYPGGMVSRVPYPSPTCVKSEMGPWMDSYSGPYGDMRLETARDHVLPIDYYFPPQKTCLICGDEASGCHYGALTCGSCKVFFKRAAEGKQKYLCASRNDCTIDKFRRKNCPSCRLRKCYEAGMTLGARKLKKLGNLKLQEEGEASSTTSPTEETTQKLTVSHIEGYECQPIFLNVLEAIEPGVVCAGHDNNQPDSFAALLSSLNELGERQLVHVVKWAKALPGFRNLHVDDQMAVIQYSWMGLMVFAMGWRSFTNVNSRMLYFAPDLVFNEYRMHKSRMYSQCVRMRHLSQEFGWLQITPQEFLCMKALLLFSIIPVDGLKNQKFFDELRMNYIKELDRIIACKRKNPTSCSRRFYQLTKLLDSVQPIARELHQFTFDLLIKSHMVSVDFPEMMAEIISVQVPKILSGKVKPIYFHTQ

Row | Compound | Potency [1] | Potency [2] | outcome [3] | outcome [4] | Potency [5] | Potency [6] | Potency [7] | Potency [8] | Potency [9] | Potency [10] | Potency [11] | outcome [12] | outcome [13] | outcome (Aromatase (Homo sapiens)) | Potency [14] | Potency [15] | outcome [16] | outcome [17] | outcome [18]
1 | CC(=O)N(CC(O)CO)c1c(I)c(C(=O)NCC(O)CO)c(I)c(C(=O)NCC(O)CO)c1I (configuration not stated) | inactive | inactive | inactive | inactive | inactive | inactive | inactive | inactive | inactive | inactive | inactive | inactive | inactive | inactive | – | – | – | – | –
2 | C=CC(C)(O)CC/C=C(\C)CC (configuration not stated) | inactive | inactive | inactive | – | inactive | – | inactive | inactive | inactive | inactive | inactive | inactive | inactive | inactive | inactive | – | – | – | –
3 | CC(C)SCc1ccco1 | inactive | inactive | inactive | – | – | inactive | inactive | inactive | inactive | inactive | inactive | inactive | inactive | inactive | inactive | – | – | – | –
4 | CCOC(=O)C(C)(C)C | inactive | inactive | inactive | inactive | inactive | inactive | inactive | inactive | inactive | inactive | inactive | inactive | inactive | inactive | – | – | – | – | –
5 | C[C@H](CCC(=O)NCC(=O)O)[C@H]1CC[C@H]2[C@@H]3[C@H](O)C[C@@H]4C[C@H](O)CC[C@]4(C)[C@H]3C[C@H](O)[C@]12C | inactive | inactive | inactive | – | – | inactive | 74.8 µM (active) | – | inactive | – | – | – | inactive | inactive | inactive | – | – | – | –
6 | CC(C)COC(=O)COc1ccc(Cl)cc1Cl | – | – | inactive | inactive | inactive | inactive | inactive | – | inactive | – | – | – | inactive | inactive | – | inactive | inactive | inactive | inactive
7 | COc1ccc(N=Nc2cc(C)c(N=Nc3ccc(S(=O)(=O)O)cc3)cc2OC)cc1 | inactive | inactive | inactive | inactive | inactive | – | – | – | inactive | – | – | – | – | inactive | inactive | – | – | – | –
8 | NC(Cc1c[nH]c2ccccc12)C(=O)O (configuration not stated) | inactive | inactive | inactive | inactive | – | inactive | inactive | – | inactive | – | – | – | inactive | inactive | – | – | – | – | –
9 | Cc1ccccc1OCC1CO1 (configuration not stated) | inactive | inactive | inactive | inactive | inactive | – | inactive | inactive | inactive | inactive | inactive | inactive | inactive | inactive | inactive | – | – | – | –
10 | CCCCC(CC)C(=O)OC(C)C (configuration not stated) | inactive | inactive | inactive | inactive | inactive | inactive | inactive | – | inactive | – | – | – | inactive | inactive | inactive | – | – | – | –
